Most compounds without a hit are left out; they make up all but 32% or so of the library.
CYP2C9 activ: activators of human CYP2C9 | P11712 | recombinant CYP2C9, luciferin-H conversion, luminescence; stronger effect = higher value; factor 1 = untreated enzyme, 0 = blocked | activation factor at 5 µM | actives 1.4% (n = 96,000) | AID 1024;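 active = activation factor of 2 or more for CYP2C9 at a 5 µM dose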
Target sequence (P11712 whole entry, looked up): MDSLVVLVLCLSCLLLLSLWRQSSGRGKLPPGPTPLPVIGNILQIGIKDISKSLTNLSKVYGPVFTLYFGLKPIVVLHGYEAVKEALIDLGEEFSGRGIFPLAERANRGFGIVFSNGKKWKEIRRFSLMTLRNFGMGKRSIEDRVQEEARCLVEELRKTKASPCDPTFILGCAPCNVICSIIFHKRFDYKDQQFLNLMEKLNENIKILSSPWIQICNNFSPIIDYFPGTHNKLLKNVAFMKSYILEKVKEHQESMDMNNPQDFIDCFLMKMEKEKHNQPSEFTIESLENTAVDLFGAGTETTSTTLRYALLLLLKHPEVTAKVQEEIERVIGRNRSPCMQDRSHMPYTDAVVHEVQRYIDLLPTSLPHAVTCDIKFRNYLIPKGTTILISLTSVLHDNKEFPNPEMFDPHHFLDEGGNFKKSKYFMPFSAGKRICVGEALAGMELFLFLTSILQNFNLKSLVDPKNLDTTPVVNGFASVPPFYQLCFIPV
PostGolgi yeast: growth inhibition of a yeast mutant, post-Golgi transport screen; AID 739; inhibition, % at 10 µM; actives 0.9% (n = 98,000); post-Golgi transport phenotypic cell assay;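 note: yeast cells grown in 1536-well plates; yeast grown about 18 h at 30C before absorbance read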
PostGolgi ctrl: yeast control strain growth, post-Golgi counter-screen | AID 738 | efflux-deficient yeast background strain, growth absorbance A615, 16 h | inhibition, % at 10 µM | actives 5% (n = 98,000)
CYP2C9 inhib: blocks human cytochrome P450 2C9; inhibition, % at 5 µM; AID 777; actives 20% (n = 96,000); P11712; CYP2C9 Supersomes, luciferin-H conversion, luminescence;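 active = blocking of liver enzyme CYP2C9 beyond about 50% at 5 µM, limit read from the data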
CYP2C19 activ: activators of human cytochrome P450 2C19 | recombinant CYP2C19, luciferin-H EGE luminescence; stronger effect = higher value; 0 = fully inhibited enzyme, 1 = untreated enzyme | 96,000 tested, under 10 active | P33261 | activation factor at 5 µM;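 active = activation factor of at least 2 at 5 µM in the primary screen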
CYP2C19 inhib: blocks human cytochrome P450 2C19; P33261; CYP2C19 Supersomes, luciferin-H EGE luminescence, 30 min; inhibition, % at 5 µM; actives 21% (n = 96,000); AID 778;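 active = CYP2C19 inhibition above a set limit at 5 µM in the primary screen, cut at about 50% in these data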
Hits are given with their value; . = inactive; / = not tested or not shown. Cut-off read from the data, not from the text of the source, unless noted: active = inhibition above about 30%; inactive = the rest.

SMILES | CYP2C9 activ | PostGolgi yeast | PostGolgi ctrl | CYP2C9 inhib | CYP2C19 activ | CYP2C19 inhib
CCCc1[nH]nc2c1C1(C(=O)N(CC)c3ccccc31)C(C#N)=C(N)O2 (stereo not given) | . | . | . | . | . | .
CC(C(=O)Nc1ccc(S(=O)(=O)N2CCCC2)cc1)N1CCN(C(=O)c2ccco2)CC1 (stereo not given) | . | . | . | 64 | . | .
CCCCn1c(SCc2nnc(-c3ccccc3)o2)nc2c1c(=O)n(C)c(=O)n2C | . | . | . | 77 | . | 64
CCCS(=O)(=O)c1cn2cccc(N)c2c1S(=O)(=O)CCC | . | . | 31 | . | . | .
COC(=O)c1ccc(NC(=S)NC(=O)c2cc(-c3ccccc3)nc3ccccc23)cc1 | . | . | . | . | . | .
C=C(C)Cn1c(CNC(C)=O)nc2ccccc21 | / | . | . | / | / | /
CCC(=O)NC(C)C(c1cccs1)N1CCN(Cc2ccccc2)CC1 (stereo not given) | . | . | . | . | . | .
Cc1nn(C)cc1/C=N\NC(=O)c1ccc2c(c1)c(C)c(C)n2Cc1ccccc1 | . | . | . | 83 | . | 76
Cc1ccc(-c2cc(C(=O)NCC3CCCO3)no2)cc1 (stereo not given) | . | . | . | . | . | .
COc1cccc(-c2ccc(=O)n(CC(=O)Nc3ccc(C(=O)N4CCCC4)cc3)n2)c1 | . | . | . | . | . | 54.9
CCCc1nn(-c2cc(Cl)ccc2OC)c2c1C(=O)CC(C)(C)C2 | . | . | . | 66 | . | 63
C/C(Nc1ccc(F)cc1)=C(/C#N)C(N)=O | . | . | . | . | . | .
CCOC(=O)c1c(NC(=O)Nc2ccc(Cl)cc2)sc(C)c1C | . | . | . | . | . | .
COc1ccccc1NC(=O)CN1CCC(n2nnc3cc(F)ccc32)CC1 | . | . | . | . | . | 96.6
O=C(CNS(=O)(=O)c1ccc2ccccc2c1)OCC(=O)c1ccc(Br)s1 | 2.3 | . | . | . | . | .
CC1(C)Cc2c(C#N)c(NCCc3ccccc3)nc(-c3ccco3)c2CO1 | . | . | . | 70 | . | .
Cc1noc(C)c1COC(=O)C1(c2cccc(F)c2)CCCC1 | . | . | . | 55.8 | . | .
COc1ccc(/C=C/c2c([N+](=O)[O-])c(=O)n(C)c(=O)n2C)cc1O | . | . | . | 53 | . | .
Clc1cccc(Cl)c1CSc1nnc(CN2CCOCC2)n1-c1ccccc1 | . | . | . | . | . | .
CS(=O)(=O)N1CCN(c2c(Cl)cccc2[N+](=O)[O-])CC1 | . | . | . | . | . | .
Nc1nc(-c2ccc3c(c2)NC(=O)CO3)cs1 | . | . | . | . | . | .
CC(C)Cc1ccc(C#N)c(SCC(N)=O)n1 | . | . | . | . | . | 61
O=C(NCc1ccc2c(c1)OCO2)c1ccc(COc2cc(Cl)ccc2Cl)o1 | . | . | . | 94 | . | 57
Cc1cccc(-c2cc(C(=O)NCCCn3ccnc3)c3ccccc3n2)c1 | . | . | . | 100 | . | 87
CC(=O)OCC1OC(Sc2cccc3cccnc23)C(OC(C)=O)C(OC(C)=O)C1OC(C)=O (stereo not given) | . | . | . | . | . | .
SMILES | CYP2C9 activ | PostGolgi yeast | PostGolgi ctrl | CYP2C9 inhib | CYP2C19 activ | CYP2C19 inhib
Cc1nc(CCNC(=O)COc2ccccc2)cs1 | . | . | . | . | . | .
CCOC(=O)C1=C(C)N(C)C(C)=C(C(=O)OCC)C1c1cccnc1 | . | . | . | 84 | . | 87
Cc1ccc(C(=O)c2cn[nH]c2-c2ccccc2O)cc1 | . | . | . | . | . | 89.2
O=C(CC1(O)C(=O)N(Cc2ccc3c(c2)OCO3)c2ccccc21)c1ccccc1 (stereo not given) | . | . | . | . | . | .
COc1ccc(N2CSC3=C(C#N)C(c4cccc(OC)c4OC)CC(=O)N3C2)cc1 (stereo not given) | . | . | . | . | . | .
CCNC(=S)NC1CC2CCC(C1)N2Cc1ccccc1 (stereo not given) | . | . | . | . | . | 52
CCCn1nnc(NC(=O)Cc2ccccc2)n1 | . | . | . | . | . | .
CCc1nnc(NC(=O)C(C)C)s1 | . | . | . | . | . | .
Cc1ccc(CN2C(=O)CCC2C(=O)NC2CCCC2)cc1 (stereo not given) | . | . | . | . | . | .
Cc1cc(C)c(C#N)c(SCSCc2ccccc2)n1 | . | . | . | 73.9 | . | 99.2
CC1=C(C(=O)Nc2ccccc2)C(c2ccc(C)o2)N2C(=O)CSC2=N1 (stereo not given) | . | . | . | . | . | 64
CCn1c(SCc2nc3ccccc3c(=O)[nH]2)nnc1-c1ccncc1 | . | . | . | . | . | 94
N#CC1=C(N)SC(N)=C(C#N)C1C1CC=CCC1 (stereo not given) | . | . | . | . | . | 84
CCOc1ccc(Oc2ccc(-c3nnc(-c4ccccc4)o3)cc2[N+](=O)[O-])cc1 | . | . | . | . | . | .
CCN(CC)S(=O)(=O)c1ccc(NC2c3ccccc3C(=O)N2CCN2CCOCC2)cc1 (stereo not given) | . | . | / | . | . | .
Cc1[nH]c(=O)[nH]c(=O)c1S(=O)(=O)Nc1ccc(Oc2ccccc2)cc1 | . | . | . | 96 | . | 92
O=C(Cn1ncc2c3ccccc3n(Cc3ccc(F)cc3)c2c1=O)N1CCN(c2ncccn2)CC1 | . | . | . | 95 | . | 99
Cc1ccc(Cn2nnnc2CN2CCC(O)(c3ccc(F)cc3)CC2)cc1 | . | . | . | . | . | .
Cc1ccc(N2C(=O)c3ccccc3C2Nc2ccccc2F)nc1 (stereo not given) | . | . | . | . | . | .
Fc1ccccc1OCCCN1CCOCC1 | . | . | . | . | . | .
CCOC(=O)NC(Nc1ncccn1)(C(F)(F)F)C(F)(F)F | . | . | . | . | . | .
CS(=O)(=O)N(Cc1nnc(-c2cccs2)o1)c1ccc(Cl)cc1F | . | . | . | 87.6 | . | 98.8
CCN(CC(O)Cn1c2ccccc2c2ccccc21)S(=O)(=O)c1ccc(C)cc1 (stereo not given) | . | . | 54.8 | 89.7 | . | 98.9
CCCn1c(CN2CCCCC2CC)nc2c1c(=O)n(C)c(=O)n2C (stereo not given) | . | . | . | . | . | .
CCOC(=O)c1ccccc1OCc1cc(/C=N/n2cncn2)ccc1OC | / | . | . | / | / | /
Cn1c(=O)n(Cc2ccccc2)c(=O)c2c1nc1n2CCCN1Cc1ccccc1 | . | . | 31.8 | . | . | .
OC(COc1c(Br)cc(Br)cc1Br)CN1CCOCC1 (stereo not given) | . | . | . | . | . | 92
Cc1ccc(C(=O)OCC(=O)Nc2ncc(Cl)cc2Cl)cc1NC(=O)c1ccco1 | . | . | . | 69.1 | . | 91.5
CCOC(=O)C1=C2SCC(=O)N2C(N)=C(C#N)C1 | . | . | . | . | . | .
CCC(C)(C)NC(=O)C(c1cccnc1)N(CCOC)C(=O)Cn1nnc2ccccc21 (stereo not given) | . | . | . | . | . | .

Bioassay records: PubChem BioAssay, several laboratories
